# Reference: PubChem BioAssay AID1159580 (chemical genetic matrix, 2015)
# Where “and” joins values, the source holds several entries; their conditions need not be identical. Identical values can stand only once. Screen size: about 5,500 compounds; about 2,000 (36%) were called active. Not shown: some 18% with an inconclusive outcome. The list shows a part of the results. Unmarked numbers belong to inactive results. Cut-off read from the data, not from the text of the source: active = normalized growth mostly below about 0.91 (no sharp cut-off); inconclusive = no clear call, values can overlap the other calls; inactive = mostly above about 0.92.
# Assay: chemical genetic growth profiling, strain panel (AID 1159580);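 note: tested at 20 µM; growth read once vehicle control cultures reached saturation at 30 °C; 1 = growth at the plate median or of vehicle wells; lower values mean less growth of the strain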
# Conditions: S. cerevisiae deletion strains, growth OD
compound,measurement,setting,value
CC(C)CCCC(C)[C@H]1CCC2C3C(=O)C=C4C[C@@H](O)CC[C@]4(C)C3CC[C@@]21C (some centres not stated),normalized growth,"locus YAL013W, strain DEP1, hits give low values",1.02
same,normalized growth,"locus YAL021C, strain ccr4, hits give low values",0.974
same,normalized growth,"locus YAL026C, strain drs2, hits give low values",1.02
same,normalized growth,"locus YAL030W, strain snc1, hits give low values",0.996
same,normalized growth,"locus YBL061C, strain skt5, hits give low values",1.01
same,normalized growth,"locus YBR009C, strain hhf1, hits give low values",1.06
same,normalized growth,"locus YBR021W, strain FUR4, hits give low values",1.05
same,normalized growth,"locus YBR023C, strain chs3, hits give low values",1.01
same,normalized growth,"locus YBR171W, strain sec66, hits give low values",1
same,normalized growth,"locus YBR229C, strain ROT2, hits give low values",1.06
same,normalized growth,"locus YBR231C, strain swc5, hits give low values",1.05
same,normalized growth,"locus YBR279W, strain paf1, hits give low values",1.01
same,normalized growth,"locus YCL011C, strain gbp2, hits give low values",0.994
same,normalized growth,"locus YCL016C, strain dcc1, hits give low values",1
same,normalized growth,"locus YCL029C, strain bik1, hits give low values",1.03
same,normalized growth,"locus YCL061C, strain MRC1, hits give low values",1.01
same,normalized growth,"locus YCL069W, strain vba3, hits give low values",0.996
same,normalized growth,"locus YCR088W, strain abp1, hits give low values",0.991
same,normalized growth,"locus YDL005C, strain med2, hits give low values",0.994
same,normalized growth,"locus YDL035C, strain GPR1, hits give low values",1.04
same,normalized growth,"locus YDL040C, strain nat1, hits give low values",0.982
same,normalized growth,"locus YDL074C, strain BRE1, hits give low values",1.04
same,normalized growth,"locus YDL101C, strain DUN1, hits give low values",1.04
same,normalized growth,"locus YDL185W, strain tfp1, hits give low values",1.04
same,normalized growth,"locus YDL192W, strain arf1, hits give low values",1.06
same,normalized growth,"locus YDR001C, strain nth1, hits give low values",1.01
same,normalized growth,"locus YDR069C, strain doa4, hits give low values",1
same,normalized growth,"locus YDR101C, strain arx1, hits give low values",1.04
same,normalized growth,"locus YDR137W, strain rgp1, hits give low values",0.946
same,normalized growth,"locus YDR150W, strain NUM1, hits give low values",1.01
same,normalized growth,"locus YDR159W, strain sac3, hits give low values",1.06
same,normalized growth,"locus YDR162C, strain NBP2, hits give low values",1.07
same,normalized growth,"locus YDR195W, strain ref2",0.997
same,normalized growth,"locus YDR297W, strain sur2, hits give low values",0.996
same,normalized growth,"locus YDR318W, strain mcm21, hits give low values",1.03
same,normalized growth,"locus YDR334W, strain swr1, hits give low values",0.975
same,normalized growth,"locus YDR335W, strain msn5, hits give low values",1.01
same,normalized growth,"locus YDR388W, hits give low values",1.02
same,normalized growth,"locus YDR392W, strain spt3, hits give low values",0.968
same,normalized growth,"locus YDR502C, strain sam2, hits give low values",1.02
same,normalized growth,"locus YEL003W, strain gim4, hits give low values",0.996
same,normalized growth,"locus YEL037C, strain rad23, hits give low values",1.01
same,normalized growth,"locus YEL061C, strain CIN8 (second series), hits give low values",1
same,normalized growth,"locus YEL061C, strain CIN8, hits give low values",1.01
same,normalized growth,"locus YER015W, strain faa2, hits give low values",1.01
same,normalized growth,"locus YER016W, strain bim1, hits give low values",0.994
same,normalized growth,"locus YER110C, hits give low values",1.04
same,normalized growth,"locus YER111C, strain swi4, hits give low values",1
same,normalized growth,"locus YER155C, strain BEM2 (second series), hits give low values",1.03
same,normalized growth,"locus YER155C, strain BEM2, hits give low values",1.01
same,normalized growth,"locus YER167W, strain BCK2, hits give low values",1.03
same,normalized growth,"locus YFR010W, strain ubp6, hits give low values",1.02
same,normalized growth,"locus YGL078C, strain dbp3, hits give low values",1.04
same,normalized growth,"locus YGL086W, strain mad1, hits give low values",1.01
same,normalized growth,"locus YGL167C, strain pmr1, hits give low values",1.01
same,normalized growth,"locus YGL173C, strain kem1, hits give low values",1
same,normalized growth,"locus YGL227W, strain vid30, hits give low values",1.01
same,normalized growth,"locus YGL240W, strain doc1, hits give low values",1.13 [resistant] (active)
same,normalized growth,"locus YGL248W, strain PDE1, hits give low values",1.04
same,normalized growth,"locus YGL253W, strain hxk2, hits give low values",0.93
same,normalized growth,"locus YGR135W, strain pre9, hits give low values",1.04
same,normalized growth,"locus YGR229C, strain SMI1, hits give low values",1.08
same,normalized growth,"locus YGR252W, strain gcn5, hits give low values",1.05
same,normalized growth,"locus YHR013C, strain ard1, hits give low values",1.02
same,normalized growth,"locus YHR027C, strain rpn1, hits give low values",0.992
same,normalized growth,"locus YHR030C, strain SLT2, hits give low values",1.01 and 0.966
same,normalized growth,"locus YHR079C, strain IRE1 (second series), hits give low values",1.02
same,normalized growth,"locus YHR079C, strain IRE1, hits give low values",1.01
same,normalized growth,"locus YHR094C, strain hxt1, hits give low values",1.04
same,normalized growth,"locus YHR129C, strain ARP1, hits give low values",1.03
same,normalized growth,"locus YHR142W, strain chs7, hits give low values",0.918
same,normalized growth,"locus YHR200W, strain rpn10, hits give low values",1
same,normalized growth,"locus YIL066C, strain RNR3, hits give low values",1.04
same,normalized growth,"locus YIL073C, strain SPO22, hits give low values",1.28
same,normalized growth,"locus YIL125W, strain kgd1, hits give low values",1.02
same,normalized growth,"locus YIR030C, strain dcg1, hits give low values",1.04
same,normalized growth,"locus YJL092W, strain hpr5, hits give low values",0.996
same,normalized growth,"locus YJL095W, strain BCK1 (second series), hits give low values",0.998
same,normalized growth,"locus YJL095W, strain BCK1, hits give low values",1.05 and 0.966
same,normalized growth,"locus YJL115W, strain asf1, hits give low values",1.01
same,normalized growth,"locus YJL129C, strain trk1, hits give low values",0.958
same,normalized growth,"locus YJL134W, strain LCB3, hits give low values",1.01
same,normalized growth,"locus YJL154C, strain vps35, hits give low values",1.01
same,normalized growth,"locus YJL164C, strain tpk1, hits give low values",0.966
same,normalized growth,"locus YJL166W, strain qcr8, hits give low values",1
same,normalized growth,"locus YJL168C, strain set2, hits give low values",1.03
same,normalized growth,"locus YJL187C, strain SWE1 (second series), hits give low values",1.04
